Rows were chosen to be rich in hits. Some 2.4% of all compounds tested hit in one or more screens of this group.
Anthrax LT inh = anthrax lethal toxin internalization inhibition; Cells, anthrax lethal toxin internalization, FRET ratio (460/530); Potency, µM (titrated, usually from 40 µM), for inactives: top-dose activity change, negative = inhibition, actives largely listed as inhibitors; 70,000 tested, 0.67% active; further: on the % scale 0 is the no-effect control and ±100 the full control effect; nearly all actives have a fitted effect of over 50% in size
AmpC inh det = AmpC beta-lactamase inhibition, detergent assay; P00811; purified AmpC, nitrocefin hydrolysis with detergent; Potency, µM (titrated, usually from 28.7 µM), inactives show at the highest dose activity change, negative = inhibition; 71,000 tested, 0.09% active; AID 584; active means well fitted curve in the direction sought with a large enough effect; inconclusive means small, poorly fitted or top-dose-only effect; further: on the % scale 0 is the no-effect control and ±100 the full control effect
Target sequence (P00811 whole entry, looked up): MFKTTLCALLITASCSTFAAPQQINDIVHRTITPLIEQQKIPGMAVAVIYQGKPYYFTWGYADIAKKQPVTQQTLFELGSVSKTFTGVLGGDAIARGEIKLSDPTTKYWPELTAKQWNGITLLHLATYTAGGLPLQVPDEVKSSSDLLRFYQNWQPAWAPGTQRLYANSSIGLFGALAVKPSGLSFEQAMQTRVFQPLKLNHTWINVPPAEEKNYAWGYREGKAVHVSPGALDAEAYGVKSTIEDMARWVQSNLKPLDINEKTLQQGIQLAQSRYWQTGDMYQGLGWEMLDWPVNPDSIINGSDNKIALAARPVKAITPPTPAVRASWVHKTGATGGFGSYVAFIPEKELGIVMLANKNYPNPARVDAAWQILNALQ
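E. coli AmpC (5.3 nM) in 20 mM phosphate pH 7.0 with 0.01% Triton X-100, preincubated 15 min RT with compound; nitrocefin (2 uL of 800 uM stock) hydrolysis followed by 480 nm absorbance every 20 s over 4 min.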
AmpC inh no det = AmpC beta-lactamase inhibition, detergent-free assay. P00811. AmpC nitrocefin hydrolysis, absorbance 480 nm, no detergent. Potency, µM (series often up to 28.7 µM), without a hit: at the top dose activity change, negative = inhibition. 71,000 tested, 1.8% active. AID 585; further: % of control where 0% means no effect
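AmpC, 20 mM phosphate pH 7.0; 15 min cpd preinc, RT; start with nitrocefin (800 uM stock); A480 kinetic read, 20 s intervals, 4 min. No-enzyme wells = negative control.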
SmPrx2 inh = inhibitors of Schistosoma mansoni peroxiredoxin 2 | S. mansoni Prx2 activity coupled to TGR/GSH (TGR is thioredoxin glutathione reductase), NADPH fluorescence loss, qHTS | Potency, µM | 65,000 tested, 0.07% active | AID 448
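Activity is read as the drop in NADPH fluorescence (365/450 nm), recorded every 30 sec for 8 min after H2O2 addition. Prx2 is coupled to TGR-driven NADPH oxidation through glutathione, in phosphate buffer pH 7.4.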
Numbers without * were called inactive; ? = inconclusive; . = no result shown; ! = a repeat was not active; [ ] = remark or other dose. Unless noted, the call rests on the fitted dose curve. Potency means the concentration at half of the fitted maximal effect.

SMILES | Anthrax LT inh | AmpC inh det | AmpC inh no det | SmPrx2 inh
C=CCn1c(SCC(=O)Nc2ccccc2CC)nnc1-c1ccncc1 | 5% | 1% | 17% | >57
CCC(=O)Nc1c2c(nn1-c1cccc(Cl)c1)CSC2 | 6% | 13% | 4µM*[single pt active] | >57
Cc1cc(NC(=O)C2COc3ccccc3O2)no1 (stereo not drawn) | 8% | 11% | 4µM*[single pt active] | >57
O=c1c(-c2ccc(Cl)cc2)nc2cnc(N3CCOCC3)nc2n1CCc1ccccc1 | ? | 0% | 2% | >57
Cc1cc(=O)oc2cc(OCC#N)ccc12 | -5% | 9% | 4µM*[single pt active] | >57
Cn1c(NC(=O)c2cccc(Cn3cc(Cl)cn3)c2)nc2ccccc21 | 9% | -2% | -4% | >57
OC1(CN2CCOCC2)C2CN3CCN(C2)CC1(c1ccccc1)C3 (stereo not drawn) | -21% | 0% | -3% | .
CCOc1ccc2nc(NC(=O)COC)sc2c1 | 6% | -4% | 8% | >57
CCOc1ccc(-c2[nH]nc3c2C(c2cccnc2)C(C#N)=C(N)O3)cc1 (stereo not drawn) | -2% | -3% | -11% | >57
CC(C)n1cc2c3c(cccc31)[C@@H]1C[C@H](C(=O)O[C@@H](C)[C@H](C)O)CN(C)[C@H]1C2 | ? | -2% | 109% | >57
CCCCN(CC)CCNc1c(N2CCN(C(=O)OCC)CC2)c(=O)c1=O | 5% | -6% | -6% | >57
COc1ccc(-c2cc(C(F)(F)F)nc(S(=O)(=O)CCC(=O)N3CCOCC3)n2)cc1 | ? | 4% | 67% | >57
CCOc1ccc(CN(CCO)CCO)cc1C(=O)OC | -2% | -6% | 7% | >57
CCC(Cl)CC(Cl)C(Cl)C(Cl)C(Cl)C(C)Cl (stereo not drawn) | 2.5µM* | 13% | -18% | .
Cc1nn(-c2ccccc2)c(Cl)c1C(=O)N1CCN(c2ncnc3c2cnn3-c2ccccc2)CC1 | 6.3µM* | -3% | 134% | >57
Cc1ccccc1Cn1nc(C)c(NC(=O)c2noc3c2CCc2ccccc2-3)c1C | ? | 13% | 64% | ?
N[C@H](C(=O)N[C@@H]1C(=O)N2C(C(=O)O)=C(Cl)CS[C@@H]12)c1ccccc1 | 8%[3.58 µM] | -6%[12.8 µM] | -11%[12.8 µM] | >57
COc1ccc(OC)c(NC(=O)C2COc3ccccc3O2)c1 (stereo not drawn) | 13µM* | 10% | 8% | .
CN1CCN(CCNC(=O)c2cc3c(=O)n(C)c4ccccc4c3n2C)CC1 | ? | 12% | 4µM*[single pt active] | >57
Cc1cc(Nc2cccc(F)c2)nc(-c2ccccc2O)n1 | ? | 12% | -18% | >57
Cc1ccc(S(=O)(=O)N2CCN(S(C)(=O)=O)C2c2ccccc2)cc1 (stereo not drawn) | -3% | -2% | 30% | .
O=C(CCCn1c(=S)[nH]c2cc3c(cc2c1=O)OCO3)NC1CC1 | 2% | -2% | 2% | .
CCC(C)(C)n1nnnc1C(c1cc(OC)c(OC)c(OC)c1)N1CCN(c2ccccc2)CC1 (stereo not drawn) | -4% | -3% | 83% | >57
Cc1c(-c2nc(N)nc(Nc3ccccc3)n2)oc2ccccc12 | 13µM* | -6% | 98% | >57
CCCCN(C)CCCNC(=O)CC1Oc2ccccc2NC1=O (stereo not drawn) | 1% | 13% | 4µM*[single pt active] | >57
SMILES | Anthrax LT inh | AmpC inh det | AmpC inh no det | SmPrx2 inh
CCOc1ccc(-n2c(Cc3cc(=O)[nH]c(=O)[nH]3)nnc2SC(C)C(=O)OC)cc1 (stereo not drawn) | -8% | 10% | 24% | >57
O=C(Nc1cccc(-c2nc3ccccc3[nH]2)c1)c1cccc(NC(=O)c2ccco2)c1 | 16µM* | -6% | -17% | .
O=C(Cc1cccs1)Nc1nnc(CCc2ccccc2)s1 | -3% | -3% | -23% | >57
S=C(S)O[C@@H]1C[C@@H]2C[C@H]1[C@@H]1CCC[C@H]21 | ? | 16µM*! | 16µM*! | >57
Cc1ccc(-n2nc(-c3ccc(N)cc3)cc2N)cc1 | ? | 9% | 3.2µM*[single pt active] | >57
CCSc1nnc(Cn2c(=O)sc3ccccc32)n1C | -6% | 14% | 4µM*[single pt active] | >57
CCOC(=O)N1CCC(NC(=O)CCc2c(C)nc3ncnn3c2C)CC1 | -15% | -4% | -1% | >57
COc1cccc(Cn2nnc(C(=O)Nc3cc(Cl)ccc3OC)c2N)c1 | ? | 12% | -22% | >57
Cc1ccc(C)c(S(=O)(=O)Nc2ccccc2C(=O)Nc2cc(C)on2)c1 | ? | -4% | 6.3µM* | >57
CC(C)Cc1nnc(NS(=O)(=O)c2ccc(Cl)cc2)s1 | -14% | 25% | 4µM*[single pt active] | >57
CC(C)OC(=O)Nc1ccc(Oc2c(F)c(F)c(F)c(F)c2F)cc1 | . | -2% | 16µM*[single pt active] | >57
Clc1ccc(-n2nnnc2SCc2c(-c3ccccc3)nc3sccn23)cc1 | -10% | -2% | 13µM* | >57
Cc1cc(N=Cc2c(O)n(-c3ccc4c(c3)OCO4)c(=O)c3ccccc23)ccn1 | 7.9µM* | 9% | 111% | >57
O=C1OC(NC(=O)c2ccccc2)C(n2cc(CO)nn2)=C1Cl (stereo not drawn) | 13µM* | -4% | -8% | >57
CCc1ccc(C2C(C#N)=C(N)SC(N)=C2C#N)s1 | 10µM* | 1% | -22% | >57
CCC/C=C(\CCC)C(NS(=O)(=O)c1ccccc1)c1ccc(C(F)(F)F)cc1 (stereo not drawn) | ? | 2% | 13µM*[single pt active] | >57
Cc1ccc(CNC(=O)C2CCCN(S(=O)(=O)c3cccnc3)C2)cc1 (stereo not drawn) | -9% | -3% | 26% | >57
CCc1cccc(OCC(=O)Nc2ccc(S(=O)(=O)Nc3onc(C)c3C)cc2)c1 | -8% | 12% | 4µM*[single pt active] | >57
CCn1cc(C(=O)NCc2ccc(Cl)cc2)c(=O)c2cc(S(=O)(=O)N3CCOCC3)ccc21 | -17% | 14% | 4µM*[single pt active] | >57
Cc1ccc(S(=O)(=O)Oc2ccc(N=Nc3ccc(-c4ccc(N=Nc5c(O)ccc6cc(S(=O)(=O)O)cc(S(=O)(=O)O)c56)c(C)c4)cc3C)cc2)cc1 | 16µM* | -6% | 0.32µM* | .
Nc1nc(N2CCCCC2)nc2ccccc12 | 20µM* | -7% | 18% | >57
Cc1onc(-c2c(F)cccc2Cl)c1C(=O)N[C@H]1C(=O)N2[C@H]1SC(C)(C)[C@H]2C(=O)O | 4%[3.58 µM] | 0.002µM* | 0.0016µM* | >26
Nc1c2c(nc3ccccc13)CCCC2 | 32µM*! | 9% | -13% | >57
Cc1cc(NC(=O)COc2ncnc3sc(C)c(C)c23)no1 | ? | -6% | -3% | >57
Cn1c(=O)oc2cc(S(=O)(=O)N3CCCC(C(=O)NCc4ccc5c(c4)OCO5)C3)ccc21 (stereo not drawn) | 24% | 11% | 4µM*[single pt active] | >57
SMILES | Anthrax LT inh | AmpC inh det | AmpC inh no det | SmPrx2 inh
CSc1nc(-c2ccco2)nn1C(=O)c1ccco1 | -12% | 10% | 2.5µM*[single pt active] | >57
Cc1nc2cnc(OCc3ccccc3)nc2n(C)c1=O | 1% | 1% | 8% | >57
Cc1ccc(NC(=O)CN(c2ccc3c(c2)OCO3)S(=O)(=O)c2c(C)n[nH]c2C)cc1 | -26% | 8% | 27% | >57
CCC(=O)N(CC)c1nc(-c2ccc(OC)cc2)cs1 | -23% | 1% | 26% | >57
Cc1ccccc1S(=O)(=O)Cc1ccc(C(=O)N2CC(C)CC(C)C2)o1 (stereo not drawn) | 3% | 10% | 4µM*[single pt active] | >57
Cc1ccc(-c2nc(NC(=O)CSc3nnc4scc(-c5ccccc5)n34)ns2)cc1 | ? | 26% | 4µM*[single pt active] | >57
Cc1ccc(C)c(N2CCN(C(c3ccncc3)c3nnnn3Cc3ccccc3)CC2)c1 (stereo not drawn) | ? | -5% | 114% | >57

Bioassay records from PubChem BioAssay.
